For 14 compounds, composite z-score and z-score results are on record in PubChem BioAssay.

Test [1] deals with PRMT1 (protein arginine N-methyltransferase 1). Put plainly: small molecules binding arginine methyltransferase PRMT1 – biochemical, small-molecule microarray, 635 nm fluorescence, primary screen (AID 1088).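 Also: binding of Prmt1 protein to compounds spotted on small-molecule microarray slides.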 The conditions noted are these: higher = more signal.
Test [2] in a line: growth effects on S. cerevisiae YJM789 – YJM789 clinical isolate, OD600, 24 h, basal, primary screen (AID 1089).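 Also: growth of clinical yeast isolate S. cerevisiae YJM 789 seeded 1000 cells per well; test concentration not given here.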 The conditions noted are these: higher = more signal, called active from +8 up or from −8 down.
Test [3] is described as follows: S. pombe growth modifiers, basal conditions – strain 972, OD600, 24 h, no modulator, primary screen (AID 1090).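 Also: basal condition with compound alone and no growth modifier present; test concentration not given here.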 The conditions noted are these: S. pombe 972 growth, higher = more signal, called active from +8 up or from −8 down.
Test [4] can be described thus: budding yeast growth modifiers under rapamycin – strain BY4716, OD600, 96 h, primary screen (AID 1091). Also: test concentration not given here. The conditions noted are these: S. cerevisiae BY4716 + rapamycin, higher = more signal, called active from +8 up or from −8 down.
For test [5], the target named is Torsin-1A-interacting protein 2 (Homo sapiens) (UniProt Q8NFQ8). The test can be described thus: small molecules binding lysate-expressed LULL1 – cell lysate, human LULL1 lysate, 635/667 nm fluorescence, primary screen (AID 1092).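 Also: probe is lysate of COS7 cells overexpressing human LULL1; score merges per-feature 667 nm fluorescence with signal-to-noise.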 The conditions noted are these: small-molecule microarray, hLULL1 lysate binding, 635 nm fluorescence; higher = more signal.
The nature of test [6]: optical density change of DRC41 E. coli – strain DRC41, OD650, 24 h, E. coli filamentation project, primary screen (AID 1093).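 Also: MC1000 strain lacking acrAB efflux and sulA so SOS filamentation is blocked; test concentration not given here.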 The conditions noted are these: E. coli DRC41 growth, higher = more signal, called active from +8 up or from −8 down.
A short description of test [7]: probe aLefty2 binding to arrayed compounds – biochemical, biotinylated probe, 635/667 nm fluorescence, primary screen (AID 1094).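 Also: score merges spot fluorescence near 667 nm with spot signal-to-noise ratio.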 To be noted: small-molecule microarray, higher = more signal.
In test [8] the test system is Noggin (protein binding on small-molecule microarray). The test can be described thus: small molecules binding Noggin protein – biochemical, 635/667 nm fluorescence, primary screen (AID 1095).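 Also: score merges 667 nm feature fluorescence with signal to noise over triplicate slides.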 To be noted: 635 nm fluorescence, higher = more signal.
Test [9] has as its target Neurogenic locus notch homolog protein 3 (Homo sapiens) (UniProt Q9UM47). Put plainly: small molecules binding NOTCH3 protein – biochemical, 635/667 nm fluorescence, primary screen (AID 1096). The conditions noted are these: small-molecule microarray, 635 nm fluorescence, higher = more signal.
The nature of test [10]: probe aEGFR binding to arrayed compounds – biochemical, biotinylated probe, 635/667 nm fluorescence, primary screen (AID 1097).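 Also: probe is a biotinylated anti-EGFR antibody binding compounds printed on slides; score combines fluorescence near 667 nm and signal to noise of each spot.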 The conditions noted are these: small-molecule microarray, higher = more signal.

The source made the active and inactive calls.

Torsin-1A-interacting protein 2 (Homo sapiens), sequence (Q8NFQ8 whole entry, looked up): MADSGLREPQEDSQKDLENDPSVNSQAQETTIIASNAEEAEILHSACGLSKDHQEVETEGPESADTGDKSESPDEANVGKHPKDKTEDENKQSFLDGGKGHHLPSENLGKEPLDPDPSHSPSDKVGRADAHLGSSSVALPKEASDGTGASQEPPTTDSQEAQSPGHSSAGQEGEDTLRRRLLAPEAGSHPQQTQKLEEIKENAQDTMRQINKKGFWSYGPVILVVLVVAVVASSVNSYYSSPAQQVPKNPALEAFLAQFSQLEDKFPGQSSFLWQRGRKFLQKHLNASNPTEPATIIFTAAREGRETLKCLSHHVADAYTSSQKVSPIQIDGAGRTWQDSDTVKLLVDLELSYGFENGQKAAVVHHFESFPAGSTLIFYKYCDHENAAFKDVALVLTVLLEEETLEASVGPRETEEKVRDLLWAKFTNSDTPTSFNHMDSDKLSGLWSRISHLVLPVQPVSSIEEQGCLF
Neurogenic locus notch homolog protein 3 (Homo sapiens), sequence (Q9UM47 whole entry, looked up): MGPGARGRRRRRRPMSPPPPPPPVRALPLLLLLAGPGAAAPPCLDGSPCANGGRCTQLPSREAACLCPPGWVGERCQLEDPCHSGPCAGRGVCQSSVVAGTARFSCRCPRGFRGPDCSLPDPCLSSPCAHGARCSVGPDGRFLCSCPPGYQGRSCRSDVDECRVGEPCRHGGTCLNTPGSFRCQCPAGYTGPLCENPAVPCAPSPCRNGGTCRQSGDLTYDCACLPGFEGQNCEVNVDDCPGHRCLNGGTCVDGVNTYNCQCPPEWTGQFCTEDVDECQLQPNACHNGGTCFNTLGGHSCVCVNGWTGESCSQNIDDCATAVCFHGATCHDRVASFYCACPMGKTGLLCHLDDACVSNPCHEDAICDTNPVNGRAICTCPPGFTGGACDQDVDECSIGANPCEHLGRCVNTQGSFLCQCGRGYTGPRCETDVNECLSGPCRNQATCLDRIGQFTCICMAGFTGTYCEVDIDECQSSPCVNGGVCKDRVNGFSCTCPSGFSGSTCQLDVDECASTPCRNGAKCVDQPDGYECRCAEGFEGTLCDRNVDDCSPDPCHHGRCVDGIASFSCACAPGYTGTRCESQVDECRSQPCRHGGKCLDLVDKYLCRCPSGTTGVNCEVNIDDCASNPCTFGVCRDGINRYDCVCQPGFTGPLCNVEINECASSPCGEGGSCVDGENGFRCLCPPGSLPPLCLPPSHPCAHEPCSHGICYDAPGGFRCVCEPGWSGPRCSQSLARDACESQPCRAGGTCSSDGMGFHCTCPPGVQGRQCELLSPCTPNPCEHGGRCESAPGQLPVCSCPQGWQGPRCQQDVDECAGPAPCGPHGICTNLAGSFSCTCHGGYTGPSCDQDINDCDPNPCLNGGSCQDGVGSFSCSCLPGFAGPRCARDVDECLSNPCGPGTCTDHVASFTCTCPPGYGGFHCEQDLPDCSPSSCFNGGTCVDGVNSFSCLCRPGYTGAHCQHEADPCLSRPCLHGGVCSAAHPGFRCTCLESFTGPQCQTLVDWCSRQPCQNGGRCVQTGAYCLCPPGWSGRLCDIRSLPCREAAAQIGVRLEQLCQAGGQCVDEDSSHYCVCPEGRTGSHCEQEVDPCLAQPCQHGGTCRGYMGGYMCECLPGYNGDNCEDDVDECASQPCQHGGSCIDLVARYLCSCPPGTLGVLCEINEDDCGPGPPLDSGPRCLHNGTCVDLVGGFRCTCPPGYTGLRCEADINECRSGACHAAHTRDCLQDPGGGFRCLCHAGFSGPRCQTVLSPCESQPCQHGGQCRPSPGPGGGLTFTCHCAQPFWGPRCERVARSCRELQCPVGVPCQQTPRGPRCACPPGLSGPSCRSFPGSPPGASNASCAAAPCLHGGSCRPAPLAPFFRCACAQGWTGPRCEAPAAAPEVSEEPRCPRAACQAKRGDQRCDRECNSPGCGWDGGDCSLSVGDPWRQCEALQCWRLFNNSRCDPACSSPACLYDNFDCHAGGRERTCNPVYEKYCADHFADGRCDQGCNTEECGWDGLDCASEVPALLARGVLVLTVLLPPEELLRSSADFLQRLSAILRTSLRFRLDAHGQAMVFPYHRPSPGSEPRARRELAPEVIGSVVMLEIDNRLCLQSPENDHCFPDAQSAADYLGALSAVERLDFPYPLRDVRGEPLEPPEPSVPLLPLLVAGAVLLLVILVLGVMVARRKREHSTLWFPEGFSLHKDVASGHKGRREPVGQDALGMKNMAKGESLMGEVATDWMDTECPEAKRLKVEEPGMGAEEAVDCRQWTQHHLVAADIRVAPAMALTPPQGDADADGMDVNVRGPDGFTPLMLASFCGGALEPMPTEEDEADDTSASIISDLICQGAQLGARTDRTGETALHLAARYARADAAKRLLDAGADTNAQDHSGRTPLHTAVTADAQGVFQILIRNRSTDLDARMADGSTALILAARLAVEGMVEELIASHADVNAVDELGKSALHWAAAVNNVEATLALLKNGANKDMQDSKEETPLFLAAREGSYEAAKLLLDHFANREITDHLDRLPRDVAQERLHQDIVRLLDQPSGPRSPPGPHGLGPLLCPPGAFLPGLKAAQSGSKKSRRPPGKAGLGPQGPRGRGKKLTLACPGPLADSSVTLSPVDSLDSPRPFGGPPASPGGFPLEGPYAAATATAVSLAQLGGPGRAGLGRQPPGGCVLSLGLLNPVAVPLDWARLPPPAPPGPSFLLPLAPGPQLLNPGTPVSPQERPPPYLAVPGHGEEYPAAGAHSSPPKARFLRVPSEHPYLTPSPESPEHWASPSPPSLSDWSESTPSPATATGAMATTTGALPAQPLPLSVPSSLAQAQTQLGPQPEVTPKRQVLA

Turning to `C[C@H](c1ccccc1)N1C(=O)[C@H]2[C@H]3[C@H](O)[C@H](O)CC(=O)[C@@H]3CC[C@H]2C1=O`, the composite z-score in [1] is 0.27; in test [5], 0.685; in [7], -0.226; in test [8] it was 0.245; in [9] it was 0.419; in [10] it was 0.221. Further, the z-score is -0.228 (inactive) in [2], -0.522 (inactive) in [3], -0.478 (inactive) in [4] and -0.417 (inactive) in [6].

Take `COCC1=C2[C@@H](CCc3ccccc3)OB(O)C[C@@H]2n2c(=O)n(-c3ccccc3)c(=O)n2C1`: the composite z-score in test [1] is -0.162; in test [5], 0.332; in [7] it was -0.166; in test [8], 0.264; in test [9], -0.26; in [10], -0.145. The z-score in test [2] is 0.114 (inactive); in [3] it was -0.591 (inactive); in test [4] it was -0.644 (inactive); in test [6] it was 0.203 (inactive).

Regarding `O=C1[C@H]2[C@H]3[C@H](O)[C@H](O)CC(=NO[C@@H]4O[C@H](CO)[C@@H](O)[C@H](O)[C@H]4O)[C@H]3CC[C@H]2C(=O)N1C1CCCCC1`, the composite z-score is 1.55 in [1]; 1.58 in test [5]; -0.0652 in test [7]; 1.36 in test [8]; 0.308 in test [9]; -0.12 in test [10]. In addition, the z-score was -0.546 (inactive) in test [2], 0.506 (inactive) in test [3], -0.0694 (inactive) in [4] and 0.15 (inactive) in [6].

For the compound `COC(=O)[C@@]1(Cc2ccc(OC)cc2)[C@H]2c3cc(C(=O)N4CCCC4)n(Cc4cc(F)c(F)c(F)c4)c3C[C@H]2CN1C(=O)c1ccccc1`, the composite z-score in test [1] is 1.25; in test [5], 3.39; in [7] it was 1.44; in [8], -0.131; in test [9] it was 1.01; in test [10], 1.17. Besides, the z-score in [2] is 0.68 (inactive); in test [3] it was 1.39 (inactive); in [4], 7.41 (inactive); in [6] it was -1.19 (inactive).

Take `COC(=O)CC=C[C@H](C)[C@H](CO)NS(=O)(=O)c1ccc(C)cc1`: the composite z-score in test [1] is 0.562; in test [5] it was 0.368; in test [7] it was -0.243; in [8] it was 0.504; in [9], 0.506; in test [10], -0.0953. The z-score was -0.0524 (inactive) in test [2], -0.256 (inactive) in test [3], -0.142 (inactive) in test [4] and -0.518 (inactive) in [6].

In the case of `COCCOC(=O)N1C(=O)[C@@]2(c3cc(C#CC4(O)CCCCCC4)ccc31)[C@H](c1ccc(OCCO)cc1)N1[C@H](c3ccccc3)[C@H](c3ccccc3)OC(=O)[C@H]1[C@@H]2C(=O)NC[C@H](O)c1ccccc1`, the composite z-score in test [1] was 1.55; in [5] it was 2.87; in test [7] it was -0.0212; in test [8] it was 0.816; in [9], 1.03; in test [10], -0.0555. Besides, the z-score in [2] was 2.19 (inactive); in [3], 0.874 (inactive); in [4], 6.86 (inactive); in test [6] it was 1.6 (inactive).

`CO[C@H]1COC(=O)[C@@H]2CCCN2C(=O)[C@@H](C)COC(=O)CC=C[C@@H]1C`: the composite z-score was 1.47 in [1]; -0.652 in test [5]; -0.238 in test [7]; 0.927 in [8]; 0.665 in test [9]; 0.0082 in test [10]. Moreover, the z-score was -0.62 (inactive) in test [2], 0.0569 (inactive) in test [3], -1.53 (inactive) in test [4] and 0.264 (inactive) in test [6].

For `CC1CC/C=C\[C@H]2OC34C=CCN(C(C)C)C(=O)[C@H]3N(CCCO)C(=O)[C@@H]4C2C(=O)O1` (stereo not given in full), the composite z-score is 1.04 in [1]; 1.29 in test [5]; 0.131 in test [7]; -1.42 in test [8]; -0.344 in [9]; -0.214 in [10]. In addition, the z-score in test [2] is -1.36 (inactive); in [3], -1.14 (inactive); in [4], -0.24 (inactive); in test [6], 1.14 (inactive).

`CCN1C(=O)[C@H]2[C@H]3[C@H](O)[C@H](O)CC(=NOC(C)CN4CCCCc5nc(C)c(C)cc54)[C@@H]3CC[C@H]2C1=O` (stereo not given in full): the composite z-score in test [1] was 0.708; in test [5] it was -0.414; in test [7], -0.0977; in test [8] it was 0.732; in [9] it was 0.398; in [10] it was 0.126. The z-score is 0.12 (inactive) in test [2], 0.634 (inactive) in [3], 0.403 (inactive) in test [4] and 1.03 (inactive) in [6].

For the compound `CC(C)CON=C1C[C@@H](O)[C@@H](O)[C@@H]2[C@@H]3C(=O)N([C@@H](C)c4ccccc4)C(=O)[C@@H]3CC[C@H]12`, the composite z-score in test [1] was 1.54; in test [5], 2.73; in test [7], -0.128; in test [8] it was 1.12; in test [9], 1.08; in [10], -0.0146. Besides, the z-score in test [2] is 0.466 (inactive); in [3], 0.443 (inactive); in [4], -0.0803 (inactive); in test [6], 0.0955 (inactive).

With `CC(C)CON=C1C[C@@H](O)[C@@H](O)[C@@H]2[C@@H]3C(=O)N(Cc4ccccc4)C(=O)[C@@H]3CC[C@@H]12`, the composite z-score was 0.517 in test [1]; 0.434 in [5]; -0.099 in test [7]; 0.484 in [8]; 0.59 in test [9]; -0.0679 in [10]. In addition, the z-score in [2] was -0.443 (inactive); in test [3], -0.264 (inactive); in [4], -0.682 (inactive); in test [6], 0.354 (inactive).

As to `CO[C@@H]1COC(=O)[C@H](C)NC(=O)[C@@H](C)COC(=O)CCC[C@H]1C`, the composite z-score in [1] is 1.27; in test [5], 2.11; in test [7] it was -0.179; in test [8], 0.209; in test [9], -0.0217; in [10], 0.136. Further, the z-score is -0.11 (inactive) in test [2], 0.381 (inactive) in [3], -1.14 (inactive) in test [4] and -0.183 (inactive) in test [6].

Consider `CCc1cc2c(nc1CC)CCN(CCC(C)=NO[C@@H](C)c1cc(-c3c(C)cc(C)cc3C)no1)C2`, for which the composite z-score is 0.608 in test [1]; 0.468 in [5]; -0.0765 in test [7]; 0.343 in test [8]; -1.5 in test [9]; -0.172 in test [10]. The z-score in test [2] was -0.889 (inactive); in test [3], -6.86 (inactive); in test [4], -1.26 (inactive); in [6], -0.0254 (inactive).

For `CCCCC(=C=CC[C@H](O)c1ccccc1OCCO)C[C@H](O)COCc1ccccc1`, the composite z-score is -0.0855 in [1]; 1.03 in test [5]; -0.145 in [7]; -0.142 in test [8]; -0.171 in [9]; -0.12 in test [10]. Also, the z-score is 0.115 (inactive) in test [2], -0.729 (inactive) in [3], -0.659 (inactive) in [4] and 0.0754 (inactive) in test [6].
